A selection: hits, their analogues and other compounds. The true share with any hit is near 2.1%.
LANA-H2B inh: blocks KSHV LANA binding to histone H2A/H2B | actives 0.6% (n = 320,000) | AID 2629 | Q9QR71 | cell-free LANA-H2A/H2B peptide, fluorescence polarization | inhibition, % (concentration not given with the values); in the data active = inhibition mostly above about 10%, no sharp cut-off; inactive = mostly below about 6.7%
IDE cell activ: activators of human insulin-degrading enzyme in cells; activation, % at 5.96 µM; AID 493087; actives 0.073% (n = 340,000); HEK cells, FAbeta-B cleavage, fluorescence polarization; 0% vehicle, 100% cell-free pure enzyme wells; P14735;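 active = activation above the mean of all tested compounds plus 3 SD, set per screening campaign, cut at about 17% in these data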
Target sequence (P14735 whole entry, looked up): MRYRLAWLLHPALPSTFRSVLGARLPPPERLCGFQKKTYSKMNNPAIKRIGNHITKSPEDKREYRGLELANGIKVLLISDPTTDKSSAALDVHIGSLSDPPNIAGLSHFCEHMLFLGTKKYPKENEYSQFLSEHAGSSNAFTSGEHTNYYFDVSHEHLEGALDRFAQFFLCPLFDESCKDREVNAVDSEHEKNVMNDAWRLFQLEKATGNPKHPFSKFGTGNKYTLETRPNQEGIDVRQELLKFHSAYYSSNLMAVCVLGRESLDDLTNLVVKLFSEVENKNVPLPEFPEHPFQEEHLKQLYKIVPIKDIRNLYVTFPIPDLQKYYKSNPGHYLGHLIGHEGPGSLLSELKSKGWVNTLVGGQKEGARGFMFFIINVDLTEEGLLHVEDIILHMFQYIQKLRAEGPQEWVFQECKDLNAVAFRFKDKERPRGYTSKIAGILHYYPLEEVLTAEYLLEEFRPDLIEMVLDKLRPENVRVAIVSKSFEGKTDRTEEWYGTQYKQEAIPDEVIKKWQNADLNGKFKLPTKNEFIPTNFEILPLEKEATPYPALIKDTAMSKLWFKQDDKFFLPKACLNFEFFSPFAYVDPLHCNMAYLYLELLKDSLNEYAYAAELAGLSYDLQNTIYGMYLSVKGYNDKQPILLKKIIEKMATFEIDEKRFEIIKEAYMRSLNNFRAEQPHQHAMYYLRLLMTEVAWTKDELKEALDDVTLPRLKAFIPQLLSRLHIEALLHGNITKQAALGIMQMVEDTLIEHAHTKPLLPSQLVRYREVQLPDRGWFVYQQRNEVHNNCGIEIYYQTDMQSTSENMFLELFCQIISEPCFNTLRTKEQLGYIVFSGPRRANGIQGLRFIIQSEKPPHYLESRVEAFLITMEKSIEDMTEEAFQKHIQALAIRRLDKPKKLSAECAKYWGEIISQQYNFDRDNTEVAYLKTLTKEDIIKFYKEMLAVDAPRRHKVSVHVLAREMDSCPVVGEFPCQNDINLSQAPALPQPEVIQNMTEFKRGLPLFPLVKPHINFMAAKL
HDAC3 inhib: inhibitors of human histone deacetylase 3 | O15379 | recombinant HDAC3, fluorogenic peptide/trypsin coupled, fluorescence | inhibition, % at 8.3 µM | actives 0.15% (n = 320,000); in the data active = inhibition above about 26%, passing the limit was not always enough; inconclusive = no clear call, values can overlap the other calls
SUMO Mot1 rescue: inhibitors of SUMOylation pathway: yeast Mot1-301 growth rescue | S. cerevisiae Mot1-301 growth rescue, ATP luminescence, 38.5C; percent above DMSO median, 100 means doubled | growth rescue, % at 18.8 µM | actives 1% (n = 320,000) | AID 2716;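 active = every valid replicate shows activation above 250% relative to neutral control wells; inactive = the rest, any valid replicate at or below 250%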;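 note: OY570 slx delta 5 strain wells were the positive control but not used for scaling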
IDE cell inh: inhibits human insulin-degrading enzyme in HEK cells. actives 0.41% (n = 320,000). AID 434962. inhibition, % at 5.59 µM. FAbetaB cleavage, fluorescence polarization;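 active = percent inhibition above the average of all tested compounds plus 3 SD, set per screening campaign, cut at about 16% in these data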;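 note: IDE supplied by intact live HEK cells; FP after avidin binding of uncleaved biotin substrate so inhibition keeps polarization high; 0% = DMSO wells and 100% = 60 µM reference IDE inhibitor Ii1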
Yeast Mot1 SUMO: SUMO pathway inhibitors in yeast Mot1-301 growth; shares compounds with SUMO Mot1 rescue; S. cerevisiae Mot1-301 galactose growth, ATP luminescence, 24 h; -100 = growth of slx-deleted rescue strain; growth activity, percent, % at 42 µM; 2,300 tested, under 10 active;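 active = Signal drops as the depositor expects, and the fitted half-maximal dose is no more than ten times the top valid tested dose; inconclusive = Poor fit, or a flat curve whose signal drops by 30% to 70%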;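 note: more negative values mean stronger growth rescue toward the control strain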
* marks the source's active call; other numbers are inactive results.

What do the screens show for `Cc1ccc2c(C)c(C(=O)N(C)C(C)c3ccncn3)oc2c1C` (stereo not given)?
LANA-H2B inh: 4; IDE cell activ: 2; SUMO Mot1 rescue: 359*; IDE cell inh: 4; Yeast Mot1 SUMO: 0

Results for COc1ccccc1/C=C/C(=O)c1ccccc1 ?
LANA-H2B inh: 6; IDE cell activ: 0; HDAC3 inhib: 4; SUMO Mot1 rescue: 85

Results for O=C(Nc1ccc(Cl)c(Cl)c1)C1C2C=CC3(O2)C1C(=O)N(CCN1CCCCC1)C3C(=O)NC1CCCCC1 (stereo not given) ?
LANA-H2B inh: 2; IDE cell activ: 0; HDAC3 inhib: 1; SUMO Mot1 rescue: 11; IDE cell inh: 0

How did COc1ccc(NC(=O)CN(C)C(=O)/C=C/c2cn(-c3ccccc3)nc2-c2ccc(C)cc2)cc1 do in these assays?
LANA-H2B inh: -9; IDE cell activ: 5; HDAC3 inhib: -5; SUMO Mot1 rescue: 515*; IDE cell inh: 2; Yeast Mot1 SUMO: 0

What do the screens show for `Cc1cc(C)cc(NC(=S)N(Cc2cccc(Br)c2)CC2CCC(C(=O)O)CC2)c1` (stereo not given)?
LANA-H2B inh: 1; IDE cell activ: 4; HDAC3 inhib: 6; IDE cell inh: -2

How did OCC1(Cc2cccc(Cl)c2)CCCN(Cc2ccc(F)c(F)c2)C1 (stereo not given) do in these assays?
LANA-H2B inh: -11; IDE cell activ: 0; HDAC3 inhib: 10; SUMO Mot1 rescue: 382*; IDE cell inh: 5; Yeast Mot1 SUMO: -1

What do the screens show for `N#Cc1ccccc1S(=O)(=O)N1CCN(C(=O)Cc2coc3cc(O)ccc23)CC1`?
LANA-H2B inh: 1; IDE cell activ: -4; HDAC3 inhib: 4; SUMO Mot1 rescue: -12; IDE cell inh: 1

What do the screens show for `CCOCCCn1c(=S)[nH]c2cc(C(=O)N3CCN(C4CCCCC4)CC3)ccc2c1=O`?
LANA-H2B inh: -3; IDE cell activ: -2; HDAC3 inhib: 4; SUMO Mot1 rescue: 2; IDE cell inh: -4

What do the screens show for `Cc1ccc(N/C=C(\C#N)c2ccc(OCCCF)cc2)cc1`?
LANA-H2B inh: -2; IDE cell activ: 5; HDAC3 inhib: -1; SUMO Mot1 rescue: 724*; IDE cell inh: 0; Yeast Mot1 SUMO: 0

Results for CCOC(=O)CNC(=O)c1c(C)nn(C)c1Cl ?
LANA-H2B inh: 4; IDE cell activ: 5; HDAC3 inhib: -8; SUMO Mot1 rescue: 669*; IDE cell inh: -4; Yeast Mot1 SUMO: 1

Results for c1ccc(-c2csc(N3CCN(c4ccccn4)CC3)n2)cc1 ?
LANA-H2B inh: -3; IDE cell activ: -4; HDAC3 inhib: 3; SUMO Mot1 rescue: 699*; IDE cell inh: 2; Yeast Mot1 SUMO: 0

What do the screens show for `C[C@H](CO)N1C[C@H](C)[C@@H](CN(C)S(=O)(=O)c2cccs2)Oc2ccc(NC(=O)Cn3cnnn3)cc2C1=O`?
IDE cell activ: 0; IDE cell inh: 3

How did O=C(O)c1cc(S(=O)(=O)N2CCCCCC2)ccc1Cl do in these assays?
LANA-H2B inh: 0; IDE cell activ: 10; HDAC3 inhib: 3; SUMO Mot1 rescue: 55; IDE cell inh: 0

Results for O=S(=O)(Nc1nnc(C2CC2)s1)c1ccccc1 ?
LANA-H2B inh: 6; IDE cell activ: 1; HDAC3 inhib: 5; SUMO Mot1 rescue: 60; IDE cell inh: 3

How did CCOc1ccc(CCNC(=O)COC(=O)COc2ccc(C(C)=O)cc2)cc1OCC do in these assays?
LANA-H2B inh: -5; IDE cell activ: 2; HDAC3 inhib: 2; SUMO Mot1 rescue: active; IDE cell inh: -2; Yeast Mot1 SUMO: -1

Results for N#CC(C#N)=C1C=CC=CN1/C(=C\c1ccccc1Cl)C(=O)c1ccccc1 ?
LANA-H2B inh: 5; IDE cell activ: -5; HDAC3 inhib: 1; SUMO Mot1 rescue: 600*; IDE cell inh: 0; Yeast Mot1 SUMO: -2

How did COc1cccc(C(=O)COC(=O)C2CC(=O)N(c3ccc(Oc4ccccc4OC)cc3)C2)c1 (stereo not given) do in these assays?
LANA-H2B inh: -2; IDE cell activ: 3; HDAC3 inhib: -8; SUMO Mot1 rescue: 10; IDE cell inh: -6

How did C/C(=N\NC(=O)c1ccc(Cl)cc1)c1cccc(NC(=O)c2cccnc2)c1 do in these assays?
IDE cell activ: 3; SUMO Mot1 rescue: 183; IDE cell inh: 6

Results for Nn1c(SCC(=O)Nc2c(Cl)cccc2Cl)nncc1=O ?
LANA-H2B inh: 1; IDE cell activ: -4; HDAC3 inhib: -1; SUMO Mot1 rescue: 15; IDE cell inh: 5

Results for COc1ccccc1/C=N\Nc1cn[nH]c(=O)c1Cl ?
LANA-H2B inh: -3; IDE cell activ: 4; HDAC3 inhib: 3; IDE cell inh: -1

Results for CCOC(=O)N1CCN(C(=O)Cc2ccccc2[N+](=O)[O-])CC1 ?
LANA-H2B inh: -5; IDE cell activ: 2; HDAC3 inhib: -4; SUMO Mot1 rescue: 8; IDE cell inh: 9

How did Cc1nc(C(=O)N2CCc3c([nH]c4ccccc34)C2c2ccccn2)cs1 (stereo not given) do in these assays?
LANA-H2B inh: 0; IDE cell activ: 4; HDAC3 inhib: 6; SUMO Mot1 rescue: 11; IDE cell inh: 2

Results for O=C(COC(=O)C1COc2ccccc2O1)NC1CCS(=O)(=O)C1 (stereo not given) ?
LANA-H2B inh: -1; IDE cell activ: 2; HDAC3 inhib: 1; SUMO Mot1 rescue: 473*; IDE cell inh: 1; Yeast Mot1 SUMO: 0

How did COC(=O)c1ccc(CSc2nnnn2-c2ccccc2)o1 do in these assays?
LANA-H2B inh: -1; IDE cell activ: 3; HDAC3 inhib: -2; SUMO Mot1 rescue: active; IDE cell inh: 0; Yeast Mot1 SUMO: 1

Results for O=C(COC(=O)COc1cccc(F)c1)Nc1nc2ccccc2s1 ?
LANA-H2B inh: 3; IDE cell activ: 3; HDAC3 inhib: -4; SUMO Mot1 rescue: -6; IDE cell inh: -1

What do the screens show for `CCC(C)(C)n1nnnc1C(c1ccc(OC)c(OC)c1)N1CCN(c2cccc(OC)c2)CC1` (stereo not given)?
LANA-H2B inh: -7; IDE cell activ: -2; HDAC3 inhib: -1; SUMO Mot1 rescue: active; IDE cell inh: 11; Yeast Mot1 SUMO: 0

Results for COc1ccccc1CC(=O)Nc1ccccc1C(=O)O ?
LANA-H2B inh: 0; IDE cell activ: -9; HDAC3 inhib: -4; SUMO Mot1 rescue: 2; IDE cell inh: 14

How did C(=N\Nc1ccc2nncn2n1)/c1ccccn1 do in these assays?
LANA-H2B inh: 0; HDAC3 inhib: 3; SUMO Mot1 rescue: 499*; IDE cell inh: -1; Yeast Mot1 SUMO: 0

Results for O=C(OCC(=O)N1CCN(C(=O)c2ccco2)CC1)c1ccc(Cl)cc1 ?
LANA-H2B inh: 11; IDE cell activ: 1; HDAC3 inhib: -2; SUMO Mot1 rescue: 11; IDE cell inh: 10
